Only some compounds are listed: those with a hit (about 3.9% of all), similar ones and a draw of the others.
sPLA2-III inh: Inhibits HGIII-sPLA2 liposome hydrolysis, primary screen. QFRET BODIPY PC-A2 liposome hydrolysis, fluorescence. 370,000 tested, 0.56% active. inhibition, % at 12.2 µM. AID 743126;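 active means inhibition above mean plus 3 SD of compounds lying within the high and low control bounds, cut at about 19% in these data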;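 further: 0% = median of test compound wells and 100% = no enzyme DMSO wells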
PLCb3 inh: inhibitors of human phospholipase C beta3 | 370,000 tested, 0.18% active | Q01970 | Purified PLC-beta3, fluorogenic substrate, fluorescence | inhibition, % at 12.2 µM;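 further: 0% = median of compound wells on plate and 100% = full blocker control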
HIF activator: HIF pathway transcriptional activation. activation, % at 7.5 µM (by protocol). U2OS HRE-luciferase reporter, luminescence; normalized: DMSO 0%, desferrioxamine 100%. 300,000 tested, 0.32% active. AID 1910;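 active means mean activation of at least 10% of the iron chelator positive control signal, with at least half of replicates also reaching 10%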
AHR activator: activators of human aryl hydrocarbon receptor. activation, % at 5 µM. 320,000 tested, 2.5% active. P35869. AHR-responsive luciferase reporter cells, luminescence. AID 2796; in the data active means activation above about 47%;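 further: 0% = vehicle wells and 100% = reference agonist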
PLC-gamma1 inh: inhibitors of human phospholipase C gamma1; P19174; purified PLC-gamma1, fluorogenic substrate, fluorescence; inhibition, % at 12.2 µM; 370,000 tested, 0.84% active; in the data active means inhibition above about 9.5%
Yeast superoxide: yeast age-related superoxide inhibition as caloric restriction mimetic | S. cerevisiae aged cells, superoxide DHE fluorescence; active compounds read low | superoxide response (% of plate mean), % at 10 µM | 330,000 tested, 0.18% active | AID 2690;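 active means superoxide response under a set limit, about three screen SD below normal, cut at about 65% in these data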;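 further: yeast aged for seven days with compound at 30 °C before DHE staining; 100% = average MFI of all compound-treated wells on the plate with controls excluded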
PLCgamma1 ctr: counter-screen for PLC-beta3 inhibitors: inhibitors of human PLC-gamma1; shares compounds with PLC-gamma1 inh; purified PLC-gamma1, fluorogenic substrate, fluorescence; inhibition, % at 12.3 µM; 3,300 tested, 3.1% active; in the data active means inhibition above about 9.5%
PLCb3 confirm: confirmation of human PLC-beta3 inhibitors. 3,300 tested, 1% active. shares compounds with PLC-gamma1 inh. inhibition, % at 12.3 µM. purified PLC-beta3, fluorogenic substrate fluorescence
* marks the source's active call; other numbers are inactive results; i = inactive; · = not tested or not shown. Unless noted, no stated cut-off is given here; in the data, active means inhibition above about 11%; inactive means the rest.

SMILES	sPLA2-III inh	PLCb3 inh	HIF activator	AHR activator	PLC-gamma1 inh	Yeast superoxide	PLCgamma1 ctr	PLCb3 confirm
CCCN1CCC(C(=O)NC(c2ccc(Cl)cc2)c2ccsc2)CC1 (stereo not given)	-1.3	2.4	·	·	9.7*	·	-3.4	1.8
CC(=O)Nc1ccc(-c2csc(Nc3ncccn3)n2)cc1	0.3	-3.6	2.8	15.0	9.9*	107.9	1.8	3.8
CCN(CC)CCc1nc(-c2ccccc2)no1	3.1	9.2	·	2.2	10.8*	86.9	-2.0	2.1
COc1ccccc1CNC(=O)c1ccc(Br)o1	3.1	0.5	-1.7	2.5	-2.6	·	·	·
CC1=C(C(=O)Nc2ccccn2)C(c2ccc(Br)cc2)NC(=S)N1 (stereo not given)	12.9	5.1	3.7	-1.7	14.9*	104.1	-2.1	-2.1
Cc1ccccc1C(=O)N/N=C/c1cccc2ccccc12	-4.8	-10.2	1.8	22.7	-0.2	126.2	·	·
O=C(Nc1ccc(F)cc1F)c1c(C(F)(F)F)ccnc1Oc1ccccc1	8.9	1.0	-0.3	-1.2	11.1*	96.2	-5.1	0.9
Cc1ccccc1C(=O)NNC(=O)c1cc(N)cc([N+](=O)[O-])c1	11.5	-2.6	0.1	3.1	-0.8	103.2	·	·
CC(C)C[C@H]1COc2cccc(F)c2S(=O)(=O)N1C	0.0	-3.0	·	·	0.1	·	·	·
CC(=O)N/N=c1\sc2ccccc2n1C	-2.6	0.4	0.7	29.2	2.4	97.8	·	·
Cn1c(=O)n(Cc2ccc(Cl)cc2)c(=O)c2c1nc1n2CCN1Cc1ccco1	5.2	-0.6	-0.6	4.6	11.0*	91.6	-3.3	-5.7
C[C@]12CCC(=O)C=C1C=C[C@@H]1[C@@H]2CC[C@@]2(C)[C@H]1CC[C@@]21CCC(=O)O1	6.5	-0.7	-2.8	·	2.5	96.5	·	·
Cc1ccc(SCc2cc(=O)[nH]c(Nc3nc(C)c4cccc(C)c4n3)n2)cc1	7.7	9.2	-0.2	11.2	12.9*	103.8	-5.1	-2.1
COc1ccc(CNC(=O)C2(C)Cc3c(-c4cccc(C(N)=O)c4)ccnc3O2)cc1OC (stereo not given)	0.2	3.4	·	·	10.3*	·	-4.0	-2.3
CCOC(=O)c1c(C2COc3ccccc3O2)csc1NC(=O)c1ccccc1 (stereo not given)	-0.9	-1.9	0.4	-1.0	11.8*	104.8	-38.0	-33.6
Cc1cc(C)c(C)c(S(=O)(=O)N2CCC(C(=O)NCc3cccs3)CC2)c1C	-22.4	2.2	·	·	11.6*	·	-8.7	-5.0
O=C(CSc1ccc2nnc(-c3ccccn3)n2n1)Nc1ccc2c(c1)OCCO2	1.6	0.9	0.1	-8.6	1.3	108.2	·	·
O=C(Nc1ccncc1)c1cccc(S(=O)(=O)N2CCCC2)c1	1.8	-3.3	0.0	4.3	10.1*	107.0	-2.3	-3.2
O=C(NNc1ccccc1)OCc1ccccc1	3.7	0.3	·	·	-1.0	·	·	·
O=C(NC1CC1)C1=C[C@@H](C2CC2)C[C@@H](OCCCCO)O1	-0.8	1.4	-0.9	2.2	-0.6	89.2	·	·
CCOC(=O)CSc1cc(=O)n(CC)c2ccccc12	8.2	2.2	0.6	-0.2	10.1*	99.2	-7.8	-7.4
COc1cc2cc(C(=O)NC(C)c3cccc4ccccc34)c(N)nc2cc1OC (stereo not given)	2.5	i	·	·	i	·	·	·
CC(=O)Nc1ccc(NC(=O)c2ccc(N(Cc3ccccc3C)S(C)(=O)=O)cc2)cc1	0.5	0.1	-0.9	-0.6	14.0*	122.2	-1.6	-1.5
CCOC(=O)C1(CCCc2ccccc2)CCN(C(=O)C(C)n2cncn2)CC1 (stereo not given)	-2.8	-47.5	0.1	-1.0	9.5*	105.5	-5.0	3.3
O=C(CN1C(=O)NC(c2ccccc2)(c2ccccc2)C1=O)N1CCCCC1	-1.7	-0.2	·	4.5	-1.4	88.1	·	·

Bioassay records from PubChem BioAssay.
